# Hsp90 Hop PPI: changes Hsp90-Hop TPR2A binding signal, up or down. AID 595. actives 0.44% (n = 71,000). AlphaScreen TPR2A-His6 binding biotin-Hsp90 C-terminal peptide. Potency, µM (highest dose often 57 µM), for the others: at the highest dose activity change, negative = inhibition; active = well fitted curve in either direction with a large enough effect; inconclusive = small, poorly fitted or top-dose-only effect, or another doubt; note: % is set by controls: 0 for no effect and ±100 for the full control effect
# CRE-bla Fsk: CRE-bla signaling modulation under forskolin stimulation | CHO CRE-bla reporter (cAMP response element driving beta-lactamase), forskolin EC10, beta-lactamase ratio | Potency, µM (series often up to 38.2 µM), inactives show top-dose activity change, negative = inhibition, actives largely listed as activators | actives 2.5% (n = 71,000) | AID 662; active = well fitted activation curve with a large enough effect in the signal ratio, with a control signal flat, not every such curve was filed as active; inconclusive = small, poorly fitted or top-dose-only effect, or effect the other way, or a change in a side signal; the % refers to the signal ratio; note: % of control where 0% means no effect
#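 Forskolin analogue NKH 477 at EC10 stimulated CRE-driven beta-lactamase in CHO cells alongside compound dilution series. Beta-lactamase was measured with CCF4, excitation 405 nm, emission ratio 460/530 nm.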
# IkB signaling: suppresses IkB signaling in ABC-DLBCL reporter cells; ABC-DLBCL IkBa-CBG/CBR dual luciferase ratio, 4 h; response scale: scaled: untreated 0%, proteasome inhibitor 100%; Potency, µM (doses to about 57.1 µM), for inactives: at the top dose IkBa stabilization activation; actives 0.04% (n = 110,000); active = well fitted curve in the direction sought with a large enough effect in the signal ratio, not every such curve was filed as active; inconclusive = small, poorly fitted or top-dose-only effect, or a change in a side signal; the % refers to the signal ratio;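 note: the direction sought is a rising ratio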
#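 Curves were fitted separately to fusion (green), unfused (red) and ratio luminescence, then classed by r2, magnitude and activity. Cells: OCI-Ly3, 4 h compound plus doxycycline at 37C; 10 uM MG-132 defined full response.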
# Tau filament bind: binds recombinant human tau filaments; recombinant tau filaments, thioflavin S fluorescence, 15 h; filaments grown with octadecylsulfate alongside compound; Potency, µM (top dose mostly 57.1 µM), for the others: top-dose activity change, negative = inhibition; actives 2% (n = 71,000); AID 596; P10636;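 note: % is set by controls: 0 for no effect and ±100 for the full control effect; actives lower thioflavin S fluorescence by blocking filaments or displacing dye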
# Target sequence (P10636 whole entry, looked up): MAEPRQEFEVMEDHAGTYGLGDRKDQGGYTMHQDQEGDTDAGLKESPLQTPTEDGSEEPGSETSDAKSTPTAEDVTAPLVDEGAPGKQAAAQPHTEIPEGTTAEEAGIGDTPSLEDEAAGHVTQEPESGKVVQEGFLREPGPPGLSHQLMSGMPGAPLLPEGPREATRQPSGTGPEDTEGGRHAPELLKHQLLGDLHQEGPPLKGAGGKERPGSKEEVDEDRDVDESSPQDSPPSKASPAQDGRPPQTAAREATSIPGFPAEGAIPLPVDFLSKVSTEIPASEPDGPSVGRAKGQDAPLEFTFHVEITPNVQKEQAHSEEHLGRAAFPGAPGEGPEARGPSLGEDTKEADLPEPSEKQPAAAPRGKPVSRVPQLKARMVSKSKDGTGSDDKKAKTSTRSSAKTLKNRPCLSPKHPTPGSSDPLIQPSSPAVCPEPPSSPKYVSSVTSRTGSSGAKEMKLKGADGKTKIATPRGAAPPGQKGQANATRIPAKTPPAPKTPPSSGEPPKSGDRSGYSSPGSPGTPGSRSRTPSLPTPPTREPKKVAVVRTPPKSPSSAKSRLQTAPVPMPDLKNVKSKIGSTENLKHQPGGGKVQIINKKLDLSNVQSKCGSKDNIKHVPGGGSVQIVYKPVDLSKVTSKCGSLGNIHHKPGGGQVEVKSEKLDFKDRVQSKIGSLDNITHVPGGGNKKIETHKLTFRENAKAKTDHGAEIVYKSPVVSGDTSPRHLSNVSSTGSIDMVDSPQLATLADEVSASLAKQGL
#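 Recombinant tau protein (human, 1 uM final) plus 30 uM ODS in HEPES pH 7.4 with NaCl, DTT and thioflavine S. Compound present from the start; fluorescence at 510 nm after 15 h, 37 C.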
# ALOX15 inhib: blocks human 15-lipoxygenase activity; purified 15hLO-1, xylenol orange hydroperoxide absorbance; actives 1.4% (n = 74,000); Potency, µM (titrated, usually from 57.1 µM), without a hit: at the highest dose activity change, negative = inhibition, usual class: inhibitors; AID 887; P16050; note: % is set by controls: 0 for no effect and ±100 for the full control effect; nearly all actives have a fitted effect of over 55% in size
#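 Quantitative HTS in 25 mM Hepes pH 7.5 containing 0.01% Triton X-100: human 15hLO-1 at 40 nM, arachidonic acid at 50 uM, 6 min turnover. Product quantified via ferrous oxidation/xylenol orange, 573:405 nm absorbance ratio.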
# * = called active by the depositor; i = inactive; u = inconclusive; x = no result given; [ ] = dose if it differs, or a comment. Most compounds without a hit are left out; they make up all but 3.6% or so of the library. Unless noted, calls come from the whole dose curve; as a rule, active = well fitted curve in the direction sought with a large enough effect; inconclusive = small, poorly fitted or top-dose-only effect, or another doubt; inactive = no such curve, though single readings can be large; an effect the other way counts as inactive or inconclusive. Potency is the fitted concentration of half-maximal effect.
SMILES,Hsp90 Hop PPI,CRE-bla Fsk,IkB signaling,Tau filament bind,ALOX15 inhib
O=C(CCCCn1c(=O)c2ccccc2n(Cc2ccccc2Cl)c1=O)NCCc1ccccc1,x,x,-2.6%,x,x
CCOC(=O)N1CCC(Nc2c(OCC)c(=O)c2=O)CC1,-2.4%[2.3 µM],3.9%,4.6%,-5.6%,6.1%
COc1ccc(OC)c(NC(=O)C2CCCN(S(=O)(=O)c3ccc4[nH]c(=O)ccc4c3)C2)c1 (stereo unspecified),x,x,-0.5%,x,x
CCOc1ccccc1N1CCN(S(=O)(=O)c2cccc3nsnc23)CC1,-12.2%,-12.5%,4.6%,20µM*,2.0%
Oc1ccc(N=Cc2ccc(O)c(O)c2)cc1,-28.9%,u,u,6.31µM*,12.6µM*
CCCCSc1nc(-c2ccc(OC)cc2)ccc1C#N,x,x,0.0%,x,x
COCCn1c(N)c(C(=O)OCc2ccccc2)c2nc3ccccc3nc21,u,10µM*,u,2.1%,-7.5%
O=C(O)c1ccc2cc[nH]c2c1,-1.6%,0.2µM*,2.8%,2.9%,7.2%
CCOc1cc(CNC(=O)C(NS(=O)(=O)c2cccs2)C(C)C)cc(OCC)c1OCC (stereo unspecified),x,x,0.9%,x,x
CCCn1c(=NC(=O)c2ccc3c(c2)OCO3)c(C#N)cc2c(=O)n3cccc(C)c3nc21,0.3%,-1.9%,4.0%,292.3%,1.7%
CC(C)n1c(=N)c(C(=O)NCCc2ccccc2)cc2c(=O)n3ccccc3nc21,2.2%,10µM*,-3.7%,3.16µM*,-11.0%
O=c1cc(Nc2ccc3c(c2)OCO3)[nH]c(=O)n1-c1ccc(Br)cc1,-18.4%,3.5%,-1.1%,15.8µM*,9.3%
COc1ccc(CCNC(=O)Cc2c(C)c3cc4c(C(C)(C)C)coc4c(C)c3oc2=O)cc1,x,x,3.9%,x,x
Cc1ccsc1/C=C/C1=NCCCN1C,x,x,x,x,-1.0%
CCN1C(=O)c2cccc3c(NC(=O)C4CCCCC4)ccc1c23,-1.5%,u,-0.8%,-25.0%,2.4%
COc1cccc(N2CC(NC(=O)c3ccc(S(=O)(=O)N4CCOCC4)cc3)CC2=O)c1 (stereo unspecified),x,x,0.4%,x,x
CCCn1c(=O)c2[nH]c(-c3ccccc3)nc2n(CCC)c1=O,-0.2%,0.2µM*,0.2%,u,3.5%[25.6 µM]
Clc1ccc(-c2noc(CN3CCCCC3)n2)cc1,-1.6%[11 µM],10.3%[7.6 µM],1.9%[11.4 µM],-5.7%[11.4 µM],9.0%[11.4 µM]
COCCn1c(=O)c(-c2ccc(Cl)cc2)nc2cncnc21,-2.0%,10µM*,4.4%[11.4 µM],29.3%,u
CN(C)c1ccc(NC(=O)Cn2nnc3sc4c(c3c2=O)CCC(C(C)(C)C)C4)cc1 (stereo unspecified),x,x,-0.5%,x,x
CCOC(=O)NCc1ccc2c(c1)cc(C)n2C,-4.9%,1.3%,-1.1%,u,-5.8%
c1cncc(-c2csc(NCc3ccco3)n2)c1,x,x,x,x,-9.6%
COc1ccc(-c2nnc3c4ccccc4c(C)nn23)cc1S(=O)(=O)N1CCN(CCO)CC1,-12.8%,10µM*,-8.2%,53.6%,1.2%
O=C(NCCc1ccccc1)C(=O)NCC(c1ccco1)S(=O)(=O)c1cccs1 (stereo unspecified),x,x,-2.0%,x,x
COc1ccc(Cn2c(CNC(=O)c3ccc(N(C)C)cc3)nc3cccnc32)cc1,x,x,-0.3%,x,x
SMILES,Hsp90 Hop PPI,CRE-bla Fsk,IkB signaling,Tau filament bind,ALOX15 inhib
c1ccc(-c2cccc(N3CC[C@@]4(CCCNC4)C3)c2)cc1,u,18.7%,-0.4%[11.4 µM],12.6µM*,-18.4%
Cc1cccc(CNc2nc(-c3ccc(C(=O)N(C)C)cc3)nc3ccccc23)c1,-2.5%,0.794µM*,0.6%[11.4 µM],128.5%,u
CCn1c(=N)c(C(=O)NC2CCCCC2)cc2c(=O)n3cccc(C)c3nc21,x,x,1.5%,x,x
COc1ccccc1N1CCN(C(=O)c2cnc(N3CCCCC3)c3ccccc23)CC1,x,x,1.6%,x,x
O=C(Nc1nc(-c2ccccn2)cs1)C1COc2ccccc2O1 (stereo unspecified),15.8µM*,-1.4%,u,19.3%,39.7%
Cc1ccc(-c2cn(S(=O)(=O)c3cccc4nsnc34)nc2N)cc1,u,-7.0%,2.9%,15.8µM*,-13.5%
C=CCn1cnc2c(c1=O)c1nc3ccccc3nc1n2/N=C/c1cc(OC)c(OC)c(OC)c1,-8.0%,1.58µM*,-2.1%,u,-5.3%
Cc1cc2cc(CNC(=O)Nc3ccccc3)ccc2n1C,u,-9.7%,u,20µM*,-28.6%
CC1=C(/C=C/C(C)=C/C=C/C(C)=C/C=C/C=C(C)/C=C/C=C(C)/C=C/C(=O)[C@]2(C)CC(O)CC2(C)C)C(C)(C)CC(O)C1 (stereo partly specified),x,x,x,x,3.16µM*
Cn1c(C(=O)NCC2CCCO2)cc2c(=O)n3ccccc3nc21 (stereo unspecified),-1.4%,2.51µM*,-2.2%,8.1%,-1.0%
CC(C)OCCCn1c(-c2ccco2)nc2nc3ccccc3nc21,2.8%,7.94µM*,-4.2%,15.8µM*,-18.0%
CC1CCN(CC[S-])CC1.O.O.[Cl][Pt],u,-13.7%[7.6 µM],u,-10.7%[11.4 µM],u
Cc1nc2ccc(NC(=O)N3CCSCC3)cc2nc1C,-4.7%,u,3.3%,0.0%,-7.0%
N#Cc1c(/N=C/c2ccco2)sc2c1CCCCC2,-27.0%,16.0%,-1.7%,15.8µM*,-24.2%
COC(=O)c1[nH]c2ccc(C)cc2c1NC(=O)CN1CCc2cc(OC)c(OC)cc2C1,-4.6%,u,u,39.5%,-1.9%
